# Legend:
# Experiment in all cases: DAPPL (digital affinity profiling via proximity ligation, sequencing); 10 mM Tris-HCl pH 7.5, 50 mM NaCl, 1 mM DTT, 4% glycerol, room temperature, 30 min; GST-TFs on glutathione beads, 16-mer random dsDNA library, 0.1% formaldehyde crosslink after washing; high values mean tight binding
# FLI1 = target: T1, FLI1 (Homo sapiens, UniProt Q01543 1-452); conditions: protein: recombinant; tags: N-terminal GST; dsDNA, one strand shown
# T1 sequence: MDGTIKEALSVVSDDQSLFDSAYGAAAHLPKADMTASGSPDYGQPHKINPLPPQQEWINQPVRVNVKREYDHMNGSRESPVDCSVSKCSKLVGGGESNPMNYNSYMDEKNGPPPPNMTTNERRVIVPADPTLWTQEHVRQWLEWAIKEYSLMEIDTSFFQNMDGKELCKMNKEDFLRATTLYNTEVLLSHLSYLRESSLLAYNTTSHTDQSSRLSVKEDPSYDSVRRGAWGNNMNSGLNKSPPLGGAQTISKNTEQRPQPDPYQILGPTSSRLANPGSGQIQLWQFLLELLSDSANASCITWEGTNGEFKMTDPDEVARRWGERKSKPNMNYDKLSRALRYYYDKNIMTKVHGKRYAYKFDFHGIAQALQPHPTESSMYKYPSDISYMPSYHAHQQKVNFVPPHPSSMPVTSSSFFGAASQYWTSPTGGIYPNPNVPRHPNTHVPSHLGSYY
# Summary of the method: (§1)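 Binding signal is defined as a hexamer's read frequency for one factor over its frequency for the tag-only sample. To obtain reads, GST-fused human transcription factors were expressed in yeast, captured on glutathione beads, barcoded with DNA and pooled with that sample. Pools met 200 nmole of a 16-mer random double-stranded DNA library in Tris/NaCl/DTT/glycerol buffer for 30 min at room temperature before washing, 0.1% formaldehyde crosslinking, proximity ligation (BsaI/T4 ligase, 1 h, 37 °C), PCR and Illumina NextSeq500 sequencing.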
# ELK1 = target: T2, ELK1 (Homo sapiens, UniProt P19419 1-428); conditions: protein: recombinant; tags: N-terminal GST; dsDNA, one strand shown
# T2 sequence: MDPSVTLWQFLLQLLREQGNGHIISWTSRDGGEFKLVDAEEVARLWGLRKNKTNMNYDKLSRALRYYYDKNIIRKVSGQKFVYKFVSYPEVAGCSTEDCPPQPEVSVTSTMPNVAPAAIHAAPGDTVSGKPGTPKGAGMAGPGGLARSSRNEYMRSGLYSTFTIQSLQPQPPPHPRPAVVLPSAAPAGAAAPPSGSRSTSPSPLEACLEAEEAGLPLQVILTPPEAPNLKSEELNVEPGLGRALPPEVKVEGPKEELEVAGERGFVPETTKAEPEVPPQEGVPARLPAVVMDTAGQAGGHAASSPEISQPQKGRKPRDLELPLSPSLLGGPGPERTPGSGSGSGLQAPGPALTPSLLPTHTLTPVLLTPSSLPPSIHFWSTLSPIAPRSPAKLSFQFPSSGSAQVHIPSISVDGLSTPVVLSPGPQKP
# Summary of the method: as §1
# GABPA = target: T3, GABPA (Homo sapiens, UniProt Q06546 1-454); conditions: protein: recombinant; tags: N-terminal GST; dsDNA, one strand shown
# T3 sequence: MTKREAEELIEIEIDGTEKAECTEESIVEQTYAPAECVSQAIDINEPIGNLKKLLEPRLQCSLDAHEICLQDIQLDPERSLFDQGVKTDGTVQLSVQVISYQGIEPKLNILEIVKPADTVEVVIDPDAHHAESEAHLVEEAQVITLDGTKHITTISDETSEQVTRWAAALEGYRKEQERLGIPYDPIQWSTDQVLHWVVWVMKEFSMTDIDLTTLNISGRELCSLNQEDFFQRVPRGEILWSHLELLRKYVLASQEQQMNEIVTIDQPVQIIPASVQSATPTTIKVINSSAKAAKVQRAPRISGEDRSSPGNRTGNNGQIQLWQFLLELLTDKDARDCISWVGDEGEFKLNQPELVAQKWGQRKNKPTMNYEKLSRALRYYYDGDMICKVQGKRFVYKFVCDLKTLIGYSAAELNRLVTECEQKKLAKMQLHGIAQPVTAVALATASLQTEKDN
# Summary of the method: as §1
# ERG = target: T4, ERG (Homo sapiens, UniProt P11308 1-479); conditions: protein: recombinant; tags: N-terminal GST; dsDNA, one strand shown
# T4 sequence: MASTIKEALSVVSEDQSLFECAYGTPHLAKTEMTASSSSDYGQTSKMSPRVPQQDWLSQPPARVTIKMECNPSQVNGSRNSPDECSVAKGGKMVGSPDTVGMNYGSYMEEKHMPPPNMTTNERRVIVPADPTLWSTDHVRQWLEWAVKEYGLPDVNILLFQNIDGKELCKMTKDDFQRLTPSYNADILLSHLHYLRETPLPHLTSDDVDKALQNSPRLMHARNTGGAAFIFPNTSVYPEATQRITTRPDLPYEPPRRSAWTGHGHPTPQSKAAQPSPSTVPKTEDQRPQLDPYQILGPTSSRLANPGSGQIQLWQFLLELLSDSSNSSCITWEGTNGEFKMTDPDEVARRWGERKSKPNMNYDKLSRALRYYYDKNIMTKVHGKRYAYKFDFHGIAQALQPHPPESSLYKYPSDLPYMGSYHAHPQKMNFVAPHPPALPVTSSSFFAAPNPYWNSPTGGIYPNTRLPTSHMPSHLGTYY
# Summary of the method: as §1
# ELF1 = ELF1 (Homo sapiens, UniProt P32519 1-619); conditions: protein: recombinant; tags: N-terminal GST; dsDNA, one strand shown
# Sequence of ELF1 (P32519 whole entry): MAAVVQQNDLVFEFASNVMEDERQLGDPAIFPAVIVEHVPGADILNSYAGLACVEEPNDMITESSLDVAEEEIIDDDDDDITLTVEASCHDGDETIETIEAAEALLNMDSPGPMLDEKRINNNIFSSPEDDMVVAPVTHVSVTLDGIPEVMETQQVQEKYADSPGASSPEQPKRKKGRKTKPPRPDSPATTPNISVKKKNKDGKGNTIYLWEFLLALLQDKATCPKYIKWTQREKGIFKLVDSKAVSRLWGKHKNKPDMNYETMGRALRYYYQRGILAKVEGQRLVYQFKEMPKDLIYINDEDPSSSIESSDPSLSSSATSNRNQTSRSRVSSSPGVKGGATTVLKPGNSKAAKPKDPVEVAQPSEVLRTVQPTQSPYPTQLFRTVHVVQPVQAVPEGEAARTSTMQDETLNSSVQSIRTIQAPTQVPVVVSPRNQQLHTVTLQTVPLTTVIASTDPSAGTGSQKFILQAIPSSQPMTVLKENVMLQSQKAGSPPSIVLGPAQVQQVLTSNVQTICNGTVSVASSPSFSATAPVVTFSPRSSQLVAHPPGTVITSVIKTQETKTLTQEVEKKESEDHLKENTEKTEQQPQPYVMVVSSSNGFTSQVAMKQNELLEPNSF
# Summary of the method: as §1
# EHF = target: T5, EHF (Homo sapiens, UniProt Q9NZC4 1-300); conditions: protein: recombinant; tags: N-terminal GST; dsDNA, one strand shown
# T5 sequence: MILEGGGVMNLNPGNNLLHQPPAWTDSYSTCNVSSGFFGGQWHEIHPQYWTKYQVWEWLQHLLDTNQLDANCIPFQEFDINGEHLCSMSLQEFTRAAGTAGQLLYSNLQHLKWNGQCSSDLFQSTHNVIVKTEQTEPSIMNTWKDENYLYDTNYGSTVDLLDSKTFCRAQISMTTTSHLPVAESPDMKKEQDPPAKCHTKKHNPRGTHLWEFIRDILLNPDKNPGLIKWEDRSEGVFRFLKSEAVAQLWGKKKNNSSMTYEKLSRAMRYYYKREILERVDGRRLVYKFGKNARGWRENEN
# Summary of the method: as §1
# SPI1 = SPI1 (Homo sapiens, UniProt P17947 1-270); conditions: protein: recombinant; tags: N-terminal GST; dsDNA, one strand shown
# Summary of the method: as §1
# SPIB = SPIB (Homo sapiens, UniProt Q01892 1-262); conditions: protein: recombinant; tags: N-terminal GST; dsDNA, one strand shown
# Sequence of SPIB (Q01892 whole entry): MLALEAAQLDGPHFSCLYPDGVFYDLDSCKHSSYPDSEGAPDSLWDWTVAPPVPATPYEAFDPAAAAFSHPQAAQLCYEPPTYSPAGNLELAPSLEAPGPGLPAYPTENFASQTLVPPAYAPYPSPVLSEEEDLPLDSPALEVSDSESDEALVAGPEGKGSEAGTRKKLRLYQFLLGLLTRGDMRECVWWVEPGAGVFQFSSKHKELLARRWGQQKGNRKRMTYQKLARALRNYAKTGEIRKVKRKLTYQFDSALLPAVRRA
# Summary of the method: as §1
# ELK3 = target: T6, ELK3 (Homo sapiens, UniProt P41970 1-407); conditions: protein: recombinant; tags: N-terminal GST; dsDNA, one strand shown
# T6 sequence: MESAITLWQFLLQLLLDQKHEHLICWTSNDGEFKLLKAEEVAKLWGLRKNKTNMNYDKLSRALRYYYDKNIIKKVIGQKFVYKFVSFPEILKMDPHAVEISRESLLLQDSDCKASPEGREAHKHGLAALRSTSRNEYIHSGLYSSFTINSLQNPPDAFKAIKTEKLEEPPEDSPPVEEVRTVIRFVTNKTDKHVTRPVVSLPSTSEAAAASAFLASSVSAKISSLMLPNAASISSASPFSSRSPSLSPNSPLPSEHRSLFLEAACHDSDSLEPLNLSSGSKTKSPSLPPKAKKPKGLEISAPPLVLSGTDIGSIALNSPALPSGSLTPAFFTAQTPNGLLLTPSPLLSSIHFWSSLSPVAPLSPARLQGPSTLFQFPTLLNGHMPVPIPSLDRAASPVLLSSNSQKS
# Summary of the method: as §1
# FEV = target: T7, FEV (Homo sapiens, UniProt Q99581 1-238); conditions: protein: recombinant; tags: N-terminal GST; dsDNA, one strand shown
# T7 sequence: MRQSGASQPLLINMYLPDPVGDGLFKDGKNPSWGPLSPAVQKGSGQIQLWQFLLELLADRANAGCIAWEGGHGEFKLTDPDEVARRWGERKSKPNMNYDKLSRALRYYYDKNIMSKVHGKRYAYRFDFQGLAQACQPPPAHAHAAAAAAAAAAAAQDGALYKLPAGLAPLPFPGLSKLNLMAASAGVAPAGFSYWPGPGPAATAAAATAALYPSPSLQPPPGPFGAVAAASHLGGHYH
# Summary of the method: as §1
# ETV5 = ETV5 (Homo sapiens, UniProt P41161 1-510); conditions: protein: recombinant; tags: N-terminal GST; dsDNA, one strand shown
# Sequence of ETV5 (P41161 whole entry): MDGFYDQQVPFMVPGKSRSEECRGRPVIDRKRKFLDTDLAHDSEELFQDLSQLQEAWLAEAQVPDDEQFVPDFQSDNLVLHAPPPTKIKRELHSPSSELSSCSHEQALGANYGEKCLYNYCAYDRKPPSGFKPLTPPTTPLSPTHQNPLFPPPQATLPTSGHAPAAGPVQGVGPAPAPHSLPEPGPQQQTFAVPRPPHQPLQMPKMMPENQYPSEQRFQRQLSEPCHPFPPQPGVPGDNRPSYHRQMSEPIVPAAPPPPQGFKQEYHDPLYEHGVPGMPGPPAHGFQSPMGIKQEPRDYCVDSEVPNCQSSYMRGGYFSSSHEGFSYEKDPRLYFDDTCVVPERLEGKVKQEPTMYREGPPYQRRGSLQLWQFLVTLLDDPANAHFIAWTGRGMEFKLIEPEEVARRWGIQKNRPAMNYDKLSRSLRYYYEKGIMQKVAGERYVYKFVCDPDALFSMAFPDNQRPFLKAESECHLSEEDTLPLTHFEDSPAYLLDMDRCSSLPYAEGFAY
# Summary of the method: as §1
# HSF1 = HSF1 (Homo sapiens, UniProt Q00613 1-529); conditions: protein: recombinant; tags: N-terminal GST; chain copies: 3; dsDNA, one strand shown
# Sequence of HSF1 (Q00613 whole entry): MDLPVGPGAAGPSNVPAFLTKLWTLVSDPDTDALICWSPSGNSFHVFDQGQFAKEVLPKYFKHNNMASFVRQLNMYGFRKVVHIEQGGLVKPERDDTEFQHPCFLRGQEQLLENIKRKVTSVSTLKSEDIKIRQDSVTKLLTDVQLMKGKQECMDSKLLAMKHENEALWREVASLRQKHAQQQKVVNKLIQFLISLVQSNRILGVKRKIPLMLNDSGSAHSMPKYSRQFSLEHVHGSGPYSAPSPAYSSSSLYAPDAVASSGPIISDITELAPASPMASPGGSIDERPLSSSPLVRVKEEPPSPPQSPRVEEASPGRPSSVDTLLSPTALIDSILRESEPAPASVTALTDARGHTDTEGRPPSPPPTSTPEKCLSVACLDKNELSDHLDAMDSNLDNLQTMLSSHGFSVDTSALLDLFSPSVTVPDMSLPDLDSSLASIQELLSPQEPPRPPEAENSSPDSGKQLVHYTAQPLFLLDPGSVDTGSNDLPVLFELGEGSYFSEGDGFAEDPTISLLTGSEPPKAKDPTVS
# Summary of the method: as §1
# SPIC = target: T8, SPIC (Homo sapiens, UniProt Q8N5J4 1-248); conditions: protein: recombinant; tags: N-terminal GST; dsDNA, one strand shown
# T8 sequence: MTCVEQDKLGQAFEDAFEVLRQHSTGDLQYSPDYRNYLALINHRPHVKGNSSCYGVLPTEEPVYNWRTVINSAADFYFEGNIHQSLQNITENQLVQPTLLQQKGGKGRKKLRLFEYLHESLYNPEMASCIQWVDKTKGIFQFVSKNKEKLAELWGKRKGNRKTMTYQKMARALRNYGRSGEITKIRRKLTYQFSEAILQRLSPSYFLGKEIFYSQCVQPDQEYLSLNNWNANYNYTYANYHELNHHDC
# Summary of the method: as §1
# ELF4 = ELF4 (Homo sapiens, UniProt Q99607 1-663); conditions: protein: recombinant; tags: N-terminal GST; dsDNA, one strand shown
# Sequence of ELF4 (Q99607 whole entry): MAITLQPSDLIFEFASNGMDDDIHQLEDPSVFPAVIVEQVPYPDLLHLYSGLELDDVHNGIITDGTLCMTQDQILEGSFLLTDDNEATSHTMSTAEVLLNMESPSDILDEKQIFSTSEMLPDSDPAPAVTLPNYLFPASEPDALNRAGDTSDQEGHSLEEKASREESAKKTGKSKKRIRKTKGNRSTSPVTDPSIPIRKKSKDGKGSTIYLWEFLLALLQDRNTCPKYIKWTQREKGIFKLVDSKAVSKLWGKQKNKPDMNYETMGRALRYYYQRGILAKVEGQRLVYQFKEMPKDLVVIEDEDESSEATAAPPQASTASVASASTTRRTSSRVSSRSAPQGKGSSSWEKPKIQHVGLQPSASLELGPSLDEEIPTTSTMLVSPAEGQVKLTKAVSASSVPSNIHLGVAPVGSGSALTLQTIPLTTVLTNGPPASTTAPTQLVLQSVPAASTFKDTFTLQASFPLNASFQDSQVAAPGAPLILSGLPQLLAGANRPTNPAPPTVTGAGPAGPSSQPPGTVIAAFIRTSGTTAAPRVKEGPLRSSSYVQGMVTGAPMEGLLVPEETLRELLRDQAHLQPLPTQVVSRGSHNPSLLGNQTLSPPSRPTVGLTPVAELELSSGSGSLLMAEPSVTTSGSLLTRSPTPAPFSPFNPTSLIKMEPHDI
# Summary of the method: as §1
# ELK4 = target: T9, ELK4 (Homo sapiens, UniProt P28324-2 1-405); conditions: protein: recombinant; tags: N-terminal GST; dsDNA, one strand shown
# T9 sequence: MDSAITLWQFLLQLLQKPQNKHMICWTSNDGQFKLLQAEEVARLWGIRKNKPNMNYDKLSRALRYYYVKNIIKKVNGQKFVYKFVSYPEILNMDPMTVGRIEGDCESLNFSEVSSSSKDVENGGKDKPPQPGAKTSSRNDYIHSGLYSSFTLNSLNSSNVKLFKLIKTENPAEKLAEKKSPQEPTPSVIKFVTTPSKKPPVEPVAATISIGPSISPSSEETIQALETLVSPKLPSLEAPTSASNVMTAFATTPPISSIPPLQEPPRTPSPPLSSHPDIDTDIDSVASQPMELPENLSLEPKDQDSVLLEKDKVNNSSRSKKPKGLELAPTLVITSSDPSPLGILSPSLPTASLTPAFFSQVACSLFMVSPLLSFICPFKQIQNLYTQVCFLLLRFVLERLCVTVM
# Summary of the method: as §1
# ETV2 = target: T10, ETV2 (Homo sapiens, UniProt O00321 1-342); conditions: protein: recombinant; tags: N-terminal GST; dsDNA, one strand shown
# T10 sequence: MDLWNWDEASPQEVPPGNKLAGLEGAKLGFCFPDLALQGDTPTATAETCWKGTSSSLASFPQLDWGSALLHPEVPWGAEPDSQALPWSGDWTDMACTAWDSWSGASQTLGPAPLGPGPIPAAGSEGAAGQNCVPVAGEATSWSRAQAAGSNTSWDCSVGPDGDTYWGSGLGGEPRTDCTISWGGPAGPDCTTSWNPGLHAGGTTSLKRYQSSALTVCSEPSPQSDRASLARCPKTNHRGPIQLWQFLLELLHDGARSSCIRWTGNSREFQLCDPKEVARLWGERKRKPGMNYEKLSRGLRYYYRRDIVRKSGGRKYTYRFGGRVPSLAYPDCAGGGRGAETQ
# Summary of the method: as §1
# ELF3 = target: T11, ELF3 (Homo sapiens, UniProt P78545 1-371); conditions: protein: recombinant; tags: N-terminal GST; dsDNA, one strand shown
# T11 sequence: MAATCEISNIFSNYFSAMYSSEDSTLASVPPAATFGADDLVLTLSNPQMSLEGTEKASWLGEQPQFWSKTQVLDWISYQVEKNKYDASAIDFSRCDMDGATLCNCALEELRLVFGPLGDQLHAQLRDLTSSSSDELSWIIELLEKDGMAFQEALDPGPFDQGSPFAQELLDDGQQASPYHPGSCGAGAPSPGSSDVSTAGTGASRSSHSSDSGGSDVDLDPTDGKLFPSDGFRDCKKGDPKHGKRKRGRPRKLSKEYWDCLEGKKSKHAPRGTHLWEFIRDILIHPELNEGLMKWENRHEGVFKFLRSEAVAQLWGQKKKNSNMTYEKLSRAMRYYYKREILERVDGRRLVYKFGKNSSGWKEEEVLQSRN
# Summary of the method: as §1
# CRX = CRX (Homo sapiens, UniProt O43186 1-299); conditions: protein: recombinant; tags: N-terminal GST; dsDNA, one strand shown
# Sequence of CRX (O43186 whole entry): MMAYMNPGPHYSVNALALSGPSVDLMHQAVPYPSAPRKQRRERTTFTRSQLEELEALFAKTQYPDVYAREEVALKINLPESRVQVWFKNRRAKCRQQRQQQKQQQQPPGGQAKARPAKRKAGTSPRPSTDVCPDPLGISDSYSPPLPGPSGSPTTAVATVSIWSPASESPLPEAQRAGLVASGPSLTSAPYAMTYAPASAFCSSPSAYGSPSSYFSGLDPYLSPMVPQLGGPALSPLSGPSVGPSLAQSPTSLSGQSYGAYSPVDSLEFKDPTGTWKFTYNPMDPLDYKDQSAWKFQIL
# Summary of the method: as §1
# ETV1 = ETV1 (Homo sapiens, UniProt P50549 1-477); conditions: protein: recombinant; tags: N-terminal GST; dsDNA, one strand shown
# Sequence of ETV1 (P50549 whole entry): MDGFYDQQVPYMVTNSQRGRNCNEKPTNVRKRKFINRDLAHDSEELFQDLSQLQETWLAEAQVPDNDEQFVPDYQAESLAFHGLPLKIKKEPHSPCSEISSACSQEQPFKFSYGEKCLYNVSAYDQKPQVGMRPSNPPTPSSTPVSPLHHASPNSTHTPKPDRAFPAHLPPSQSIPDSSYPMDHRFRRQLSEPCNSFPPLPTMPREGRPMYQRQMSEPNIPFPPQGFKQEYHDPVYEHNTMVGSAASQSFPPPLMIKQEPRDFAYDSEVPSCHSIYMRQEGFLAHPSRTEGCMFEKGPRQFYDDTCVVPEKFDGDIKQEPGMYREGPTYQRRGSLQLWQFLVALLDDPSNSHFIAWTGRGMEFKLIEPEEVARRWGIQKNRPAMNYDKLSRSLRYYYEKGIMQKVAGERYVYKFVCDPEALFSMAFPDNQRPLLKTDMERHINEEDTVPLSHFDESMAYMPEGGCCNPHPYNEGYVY
# Summary of the method: as §1
sequence,measurement,setting,value
GCTTCC,binding signal,FLI1,"3.32 fold enrichment (6-mer frequency, TF over GST control)"
same,binding signal,ELK1,"3.85 fold enrichment (6-mer frequency, TF over GST control)"
same,binding signal,GABPA,"3.27 fold enrichment (6-mer frequency, TF over GST control)"
same,binding signal,ERG,"4 fold enrichment (6-mer frequency, TF over GST control)"
same,binding signal,ELF1,"3.21 fold enrichment (6-mer frequency, TF over GST control)"
same,binding signal,EHF,"3.72 fold enrichment (6-mer frequency, TF over GST control)"
same,binding signal,SPI1,"3.73 fold enrichment (6-mer frequency, TF over GST control)"
same,binding signal,SPIB,"3.8 fold enrichment (6-mer frequency, TF over GST control)"
same,binding signal,ELK3,"4.31 fold enrichment (6-mer frequency, TF over GST control)"
same,binding signal,FEV,"4.3 fold enrichment (6-mer frequency, TF over GST control)"
same,binding signal,ETV5,"3.97 fold enrichment (6-mer frequency, TF over GST control)"
same,binding signal,HSF1,"1.47 fold enrichment (6-mer frequency, TF over GST control)"
same,binding signal,SPIC,"3.3 fold enrichment (6-mer frequency, TF over GST control)"
same,binding signal,ELF4,"3.18 fold enrichment (6-mer frequency, TF over GST control)"
same,binding signal,ELK4,"2.98 fold enrichment (6-mer frequency, TF over GST control)"
same,binding signal,ETV2,"3.44 fold enrichment (6-mer frequency, TF over GST control)"
same,binding signal,ELF3,"3.14 fold enrichment (6-mer frequency, TF over GST control)"
same,binding signal,CRX,"1.19 fold enrichment (6-mer frequency, TF over GST control)"
same,binding signal,ETV1,"3.62 fold enrichment (6-mer frequency, TF over GST control)"

# Reference: paper PMC7862700, “An all-to-all approach to the identification of sequence-specific readers for epigenetic DNA modifications on cytosine”
